TRPV1 PAM: human TRPV1 potentiation; Q8NER1; TRPV1-expressing cells, Fluo-8 calcium influx, capsaicin EC20 potentiation; potentiation, % at 8.33 µM; actives 0.02% (n = 320,000); AID 540277; in the data active means potentiation above about 80%; inconclusive means between about 30% and that limit; further: 0% is about no effect
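TRPV1-expressing cells were cultured overnight at 35.5C and loaded with Fluo-8 calcium dye for 40 to 90 min at room temperature. After a 10 s baseline, compound was added and calcium influx was read kinetically for 3 min (ex 480/em 520 nm).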
D1 ag: agonists of human D1 dopamine receptor | P21728 | HEK293 T-REx D1 cells, calcium flux, agonist mode | activation, % at 2 µM | actives 1% (n = 360,000) | AID 504660; in the data active means activation above about 30%; further: 0% is about no effect
Target sequence (P21728 whole entry, looked up): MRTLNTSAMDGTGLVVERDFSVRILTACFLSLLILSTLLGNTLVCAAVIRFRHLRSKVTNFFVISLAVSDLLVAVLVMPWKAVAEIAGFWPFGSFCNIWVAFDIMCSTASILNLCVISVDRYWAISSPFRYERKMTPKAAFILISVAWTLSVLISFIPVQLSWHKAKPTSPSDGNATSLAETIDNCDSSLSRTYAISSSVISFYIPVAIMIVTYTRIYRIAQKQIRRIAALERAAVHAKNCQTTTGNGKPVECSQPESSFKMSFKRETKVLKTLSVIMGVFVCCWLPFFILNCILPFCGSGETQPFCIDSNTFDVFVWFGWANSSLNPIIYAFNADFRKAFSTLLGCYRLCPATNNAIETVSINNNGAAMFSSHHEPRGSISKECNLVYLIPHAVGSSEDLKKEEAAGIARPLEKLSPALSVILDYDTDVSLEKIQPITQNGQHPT
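Tetracycline-induced HEK293 TREx D1 cells, force-coupled to calcium signalling, were dye-loaded with a no-wash calcium kit. Compound was pin-added after a 10 s baseline. Fluorescence was read kinetically at 1 cycle/s for 180 s, with calcium rises flagged as agonism.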
D1 potentiator: potentiators of human D1 dopamine receptor | HEK293 TREx D1 cells, calcium flux, dopamine EC20 potentiation | actives 0.036% (n = 360,000) | potentiation, % at 10 µM | P21728; in the data active means potentiation above about 30%; further: 0% is about no effect
D1 antagonist: blocks dopamine activation of the human D1 receptor. actives 3.2% (n = 360,000). HEK293 TREx D1 cells, calcium flux, dopamine EC80; stronger effect = lower value. activity change, negative = inhibition, % at 10 µM; in the data active means activity change below about -30%; further: on the % scale 0 is the no-effect control and ±100 the full control effect
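Cells carrying a force-coupled, tetracycline-inducible human D1 receptor report calcium flux. Each well gets a 10 s baseline, compound with 180 s monitoring, then an EC80 dopamine stimulus with a second 180 s kinetic read.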
TRPV1 agonist: human TRPV1 agonism; Q8NER1; TRPV1-expressing cells, Fluo-8 calcium influx, agonist mode; activation, % at 8.33 µM; actives 0.19% (n = 320,000); in the data active means activation above about 80%; inconclusive means between about 30% and that limit; further: 0% is about no effect
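TRPV1-expressing cells were cultured overnight at 35.5C and loaded with Fluo-8 calcium dye for 40 to 90 min at room temperature. After a 10 s baseline, compound was added and calcium influx was read kinetically for 3 min (ex 480/em 520 nm).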
The depositor's hits bear a star; ? = inconclusive; / = no result given; ! = not confirmed by another sample. Rows were chosen to be rich in hits. Some 4.2% of all compounds tested hit in one or more screens of this group.

SMILES	TRPV1 PAM	D1 ag	D1 potentiator	D1 antagonist	TRPV1 agonist
CCN(CC)S(=O)(=O)c1ccc(C(=O)OCC(=O)NC2CCCC2)cc1	-19	9	-8	-21	16
CC(=O)N1CCc2[nH]c3ccccc3c2C1	-2	-1	2	-13	-1
Cn1c(=O)oc2cc(S(=O)(=O)Nc3ccc(O)cc3)ccc21	-7	8	-1	-31*!	-4
COCCN(C(=O)c1cc(-c2ccncc2)nc2ccccc12)c1c(N)n(CC(C)C)c(=O)[nH]c1=O	-9	2	-6	4	2
CCCCC(=O)Nc1c(C(=O)N2CCN(c3ccccc3)CC2)oc2ccccc12	/	2	-1	-48*	/
CCOC(=O)c1sc(Nc2nc3ccc(OC)cc3s2)cc1C	2	4	-4	-36*	7
COc1ccc(Cl)cc1NC(=O)c1cnc2sc(N3CCOCC3)nn2c1=O	/	2	-3	15	/
COC(=O)c1nc(NC(=O)C(C)(C)C)n[nH]1	?	3	-4	-42*	-3
CCCc1cc(C(=O)N2CCCN(C)CC2)cs1	11	1	-6	-2	3
COc1cccc(NC(=O)c2sc3nc(C)c(C(=O)Nc4ccc(Cl)cc4)c(-c4ccc(Br)cc4)c3c2N)c1	/	-1	2	-1	/
CCCNC(=O)CSc1cn(CC(=O)N2CCCCCC2)c2ccccc12	/	0	-2	-12	/
CCOc1cccc(-c2c(C(=O)N/N=C(\C)c3cccs3)nnn2-c2nonc2N)c1	-33	95*	12	40	1
CC(=O)N1C=Cc2c(c(C)c3c([nH]c4ccccc43)c2C)C1	19	58*	-6	10	2
O=S(=O)(c1ccccc1)c1nnn2c1nc(NCc1ccc(F)cc1)c1sccc12	/	1	1	-2	/
COc1ccc(CNC(=S)NC2CCCCC2)cc1	-14	1	3	12	?
Cc1ccc(Oc2nnc(-c3cccs3)c3ccccc23)cc1C	10	1	-6	-32*	2
CCOc1ccc(NC(=O)Nc2nc(SCC)ns2)cc1	1	27	-6	-41*	-1
Cc1ccc(CSC(Nc2ccc(F)cc2)=C(C#N)C#N)cc1	6	26	-12	-36*	18
Cc1ccc(NC(=O)Cn2c(=O)n(CCCCC(=O)NCCc3ccc(Cl)cc3)c(=O)c3ccccc32)cc1	/	-1	2	-46*	/
C#CCNC(=O)C1=C[C@H](C2CCCCC2)C[C@H](OCc2ccc(CO)cc2)O1	?	9	-4	-35*	0
COc1cccc(CNC(=O)CCCn2nc(C)c3sc4ccccc4c3c2=O)c1	/	2	-2	4	/
Nc1nc(Nc2cccc(Cl)c2)sc1C(=O)c1ccc(F)cc1	/	-2	-5	-37*	/
CCc1cccc(NC(=O)C(Cc2ccccc2)n2cccc2)c1 (stereo not given)	/	1	-4	-20	/
O=C(CNC(=O)c1ccccc1Cl)OC(C(=O)Nc1cc(C(F)(F)F)ccc1Cl)c1ccccc1 (stereo not given)	/	5	-3	-5	/
COc1ccc(C(=O)Nc2cccc(OCc3cc(=O)n4c5c(sc4n3)CCCC5)c2)cc1	/	0	0	-30*	/
SMILES	TRPV1 PAM	D1 ag	D1 potentiator	D1 antagonist	TRPV1 agonist
Cn1nnc2c(N3CCN(c4ccc(F)cc4)CC3)ncnc21	/	4	1	/	/
Cc1ccc([N+](=O)[O-])c(OCCN2CCCCCC2)c1	8	4	-14	2	1
CCCCCCOc1ccc(N2C(=O)CC(N3CCN(C(=O)c4ccco4)CC3)C2=O)cc1 (stereo not given)	-16	19	-4	-41*	27
CC(=O)Nc1ccc(NC(=O)CCCSc2nc3ccccc3[nH]2)cc1	1	3	-3	-5	0
COc1ccc(NC(=O)Cn2c(=O)n(Cc3ccco3)c(=O)c3oc4ccccc4c32)cc1Cl	/	0	-3	7	/
COc1ccc(N(C)S(=O)(=O)c2cccc(C(=O)NC3=NCCS3)c2)cc1	4	9	-11	-39*	1
N=c1c2c(-c3ccccc3)c(-c3ccccc3)n(Cc3ccco3)c2ncn1Cc1ccco1	-4	38*	-3	5	17
CC(C)(C)n1nc(C2CC2)cc1NC(=O)Nc1ccc(Cl)cc1	-18	10	-9	-41*	11
Cc1csc(=N)n1CC(=O)N1CCc2ccccc21	10	4	-6	-32*	-1
Cc1ccc(C)c(-n2nnc(C(=O)Nc3ccc(Br)cc3)c2C)c1	/	1	5	-8	/
C=CCNC(=O)/C(C#N)=C\c1cc(Cl)c(O)c(OCC)c1	-1	13	-8	0	-1
COc1ccc(-c2cc(C(F)F)nc(-n3nc(C)cc3C)n2)cc1	16	6	-14	-60*	1
COC(=O)CCCC1=CC2=CC(=O)C(C)(OC(=O)c3cccs3)C(=O)C2=CN1CCCCO (stereo not given)	?	5	-3	11	-10
CC(C)CC(=O)Nc1cccc(C(C)O)c1 (stereo not given)	-3	2	-3	-31*	-1
Cc1ccc(-c2noc(CN(C(=O)c3cccs3)C(C)C)n2)cc1	-2	3	0	-30*	6
Cc1ccc(C(=O)Nc2ccc(Cc3ccncc3)cc2)cc1[N+](=O)[O-]	-8	10	-6	-35*	?
O=C(Cc1ccccc1F)Nc1ccc(SC(F)F)cc1	-10	8	-3	15	?
COc1nsnc1N1CCOCC1	-6	1	3	10	-2
Cc1ccc(CN2CCN(C3CCN(C(=O)c4ccccc4)CC3)C(=O)C2=O)cc1	/	3	0	10	/
COc1ccc(NC(=O)C2CCN(S(=O)(=O)c3ccc(N4CCCC4=O)cc3)CC2)c(OC)c1	17	0	3	-16	3
Cc1ccc(NC(=O)C2CC(=O)N/C(=N/N=C/c3ccco3)S2)cc1C (stereo not given)	-6	3	-4	-83*	4
COc1ccccc1C(=O)N1CCCCC1CCN1CCOCC1 (stereo not given)	/	2	3	-3	/
N#Cc1nc(Nc2cccc3ccccc23)nc(NC2CCCC2)n1	/	8	-7	-35*	/
COc1ccc(-c2noc(CN(C(C)C)S(=O)(=O)c3ccc(Br)cc3)n2)cc1	/	5	-2	-4	/
